Here are results for nine compounds from PubChem BioAssay (NCATS).

For test [1], the target named is Transient receptor potential cation channel subfamily V member 1 (Homo sapiens) (UniProt Q8NER1). The experiment in a line: HTS Assay for Compounds that Act as Enhancers of the Vanilloid Receptor 1 (AID 488979). Note: 0% is about no effect. Put shortly:
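TRPV1-expressing cells loaded with Fluo-8 calcium dye; compounds added and calcium influx read kinetically for 3 min (agonist phase), then capsaicin at EC20 added and read 2 min more for enhancement. Fluorescence ex 480/em 520 nm.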

The target of test [2] is Thyrotropin receptor (Homo sapiens) (UniProt P16473). The experiment in a line: qHTS Assay for Antagonists of the Thyroid Stimulating Hormone Receptor (AID 488980). Note: series mostly up to about 58 µM; 0% is about no effect. In short, it runs like this: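 Readout is cAMP by HTRF competition between cellular cAMP and cAMP-d2 for a cryptate-labelled antibody. Antagonism was assessed in TSHR-transfected HEK293 cells stimulated with 4 nM TSH (EC80, final) in the presence of RO 20-1724.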
Thyrotropin receptor (Homo sapiens), sequence (P16473 whole entry, looked up): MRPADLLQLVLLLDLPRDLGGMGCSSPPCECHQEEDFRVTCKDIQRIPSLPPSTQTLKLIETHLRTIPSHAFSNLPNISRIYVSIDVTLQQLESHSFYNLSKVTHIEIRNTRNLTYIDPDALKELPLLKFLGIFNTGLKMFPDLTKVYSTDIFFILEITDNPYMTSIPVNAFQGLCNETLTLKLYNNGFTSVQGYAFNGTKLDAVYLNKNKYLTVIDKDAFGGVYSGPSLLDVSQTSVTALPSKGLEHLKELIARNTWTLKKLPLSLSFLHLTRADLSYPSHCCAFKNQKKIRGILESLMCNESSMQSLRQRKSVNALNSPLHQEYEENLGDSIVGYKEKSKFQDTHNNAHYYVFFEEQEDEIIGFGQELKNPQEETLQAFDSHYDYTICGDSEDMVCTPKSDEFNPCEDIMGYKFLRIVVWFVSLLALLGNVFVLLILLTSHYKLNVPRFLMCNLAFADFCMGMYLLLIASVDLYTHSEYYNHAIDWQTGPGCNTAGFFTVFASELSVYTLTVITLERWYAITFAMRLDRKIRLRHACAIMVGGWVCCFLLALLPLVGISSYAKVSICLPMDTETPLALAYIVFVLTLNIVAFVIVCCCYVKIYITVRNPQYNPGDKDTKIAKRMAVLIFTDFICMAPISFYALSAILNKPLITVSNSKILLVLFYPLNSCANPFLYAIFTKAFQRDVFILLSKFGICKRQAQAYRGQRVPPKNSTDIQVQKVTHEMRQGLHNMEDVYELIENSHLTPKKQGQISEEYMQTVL
(In qHTS, concentration-response curves come from the screen itself.)

Test [3] addresses D(1A) dopamine receptor (Homo sapiens) (UniProt P21728). The experiment in a line: HTS Assay for Allosteric Agonists of the Human D1 Dopamine Receptor: Primary Screen for Potentiators (AID 488982). Note: potency is the fitted concentration of half-maximal effect. Put shortly:
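Tetracycline-induced HEK293 T-REx cells force-coupled to calcium signalling were incubated overnight at 30 C and dye-loaded at room temperature. Calcium flux over 180 s after compound addition flagged agonists; a further 180 s read after EC20 dopamine flagged potentiators.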

For test [4] the target is unchanged. In words: HTS Assay for Allosteric Agonists of the Human D1 Dopamine Receptor: Primary Screen for Antagonists (AID 488983).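 Note: calcium flux response to an EC80 dopamine challenge measured with no-wash dye; % is set by controls: 0 for no effect and ±100 for the full control effect; nearly all actives have a fitted effect of over 65% in size.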 In short, it runs like this:
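Screening of inducible HEK293 T-REx D1 cells: compound first, EC80 dopamine 180 s later, each phase read kinetically for calcium over 180 s.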

The nature of test [5]: Validation screen for small molecules that induce genotoxicity in human embryonic kidney (HEK293T) cells expressing luciferase-tagged ELG1 (AID 493106). Note: 0% is about no effect. Put shortly:
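Reporter-gene quantitative HTS in HEK293T cells carrying luciferase-tagged ELG1, whose level climbs under genotoxic stress. Compound exposure lasts 16 hr at 37 °C before luciferase detection.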

Test [6] deals with Thyrotropin-releasing hormone receptor (Homo sapiens) (UniProt P34981). In words: qHTS for Small Molecule Agonists and Allosteric Enhancers of Human TRH Receptor: Validation Screen for Agonists (AID 493127;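 active = calcium activation more than 3 SD above the typical response in the agonist read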;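 note: intracellular calcium rise by fluo-8 fluorescence before TRH EC20 addition; 0% is about no effect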). Particulars: TRH receptor agonist cell assay; at 2 µM; stronger effect = higher value. In short, it runs like this: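 Gq-coupled calcium mobilization in TRHR cells after compound addition, monitored kinetically with fluo-8 dye on an FDSS reader.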

A short description of test [7]: Nrf2 qHTS screen for inhibitors: Validation (AID 493153; active = well fitted inhibition curve with a large enough effect in the main read-out, with a control signal flat, not every such curve was filed as active; note: potency is the fitted concentration of half-maximal effect). The conditions noted are these: Potency: luciferase luminescence; viability change: measured here: cytotoxicity max response. In short, it runs like this:
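Dose-response validation uses reporter A549 cells with firefly luciferase under an antioxidant response element. Compounds stay on cells 18-24 h at 37°C, and luminescence indicates Nrf2-driven transcription.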

Test [8] is described as follows: qHTS for Inhibitors of Cell Surface uPA Generation: Validation Assay (AID 493164).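 Note: RAW 264.7 macrophage cells exposed to compound for 18 h; 0% is about no effect.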 Put shortly:
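RAW 264.7, 4000 cells/well, o/n plating; cpd 7-pt 1:5 dilution 2.45 nM–38.3 uM final; 18 h, 37 C/5% CO2; ATP-Lite, 5 s luminescence exposure.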

For test [9], the target named is Galactokinase (Homo sapiens) (UniProt P51570). The experiment in a line: qHTS Validation Assay for Inhibitors of Human Galactokinase (GALK) (AID 493189). Note: 0% is about no effect. In short, it runs like this:
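5 nM GALK / 100 uM galactose / 35 uM ATP, 20 mM HEPES pH8.0, 5 mM MgCl2, 60 mM NaCl, 1 mM DTT, 0.01% BSA (final). RT 1 h; Kinase-Glo Plus luminescence.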

A short description of test [10]: Validation screen for small molecules that induce DNA re-replication in SW480 colon adenocarcinoma cells (AID 504364). Note: 0% is about no effect. In short, it runs like this:
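Cells are treated 48 hr with test compound, stained 40 min with Hoechst at 37 C, and scanned for nuclear fluorescence; compounds inducing re-replication increase nuclei with elevated intensity.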

Test [11] concerns the target Peptidyl-prolyl cis-trans isomerase NIMA-interacting 1 (Homo sapiens) (UniProt Q13526). In words: qHTS Validation Assay to Find Inhibitors of Pin1 (AID 504536; active = well fitted inhibition curve with a large enough effect in the polarisation, with a control signal flat, not every such curve was filed as active; the % refers to the polarisation;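 note: 0% = full Pin1 enzyme wells and -100% = no-enzyme wells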). Put shortly: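 Fluorescence polarization competition: compounds (titration) displace HiFluor-488-labeled Pin1-1b peptide from Pin1 (0.3 uM final) in pH 7.5 HEPES buffer with DTT, 10 min at room temperature; %Activity normalized to no-enzyme wells, curves fitted.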

Test [12] has as its target Phosphoglycerate kinase, glycosomal (Trypanosoma brucei brucei) (UniProt P07378). The experiment in a line: qHTS Validation Assay to Find Inhibitors of Phosphoglycerate Kinase (AID 504547).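 Note: control wells lack PGK and mark full inhibition.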 Put shortly:
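Substrate/PGK mix plus compound; reaction started with GAPDH (100nM final) to form 1,3-BPG; 60 min RT; Kinase-Glo Plus 10 min; luminescence. TEA 100mM pH 7.6, MgCl2 5mM, Tween-20 0.01%.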

The target of test [13] is phosphoglycerate mutase (Leishmania major) (UniProt Q4Q090). In words: qHTS Validation Assay to Find Inhibitors of Phosphoglycerate Mutase (AID 504548).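 Note: end-point luminescence from Kinase-GloPlus after the PGAM reaction; series mostly up to about 58 µM; % is set by controls: 0 for no effect and ±100 for the full control effect.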 Particulars: Potency: inhibition qHTS. In short, it runs like this: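 L. major PGAM (1.25nM final) was added to substrate buffer and pinned compound, incubated 45 minutes at room temperature, then Kinase-GloPlus added; luminescence read after 10 minutes. Buffer: 100 mM TEA pH 7.6, 5 mM MgCl2, 0.01% Tween-20.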
phosphoglycerate mutase (Leishmania major), sequence (Q4Q090 1-553): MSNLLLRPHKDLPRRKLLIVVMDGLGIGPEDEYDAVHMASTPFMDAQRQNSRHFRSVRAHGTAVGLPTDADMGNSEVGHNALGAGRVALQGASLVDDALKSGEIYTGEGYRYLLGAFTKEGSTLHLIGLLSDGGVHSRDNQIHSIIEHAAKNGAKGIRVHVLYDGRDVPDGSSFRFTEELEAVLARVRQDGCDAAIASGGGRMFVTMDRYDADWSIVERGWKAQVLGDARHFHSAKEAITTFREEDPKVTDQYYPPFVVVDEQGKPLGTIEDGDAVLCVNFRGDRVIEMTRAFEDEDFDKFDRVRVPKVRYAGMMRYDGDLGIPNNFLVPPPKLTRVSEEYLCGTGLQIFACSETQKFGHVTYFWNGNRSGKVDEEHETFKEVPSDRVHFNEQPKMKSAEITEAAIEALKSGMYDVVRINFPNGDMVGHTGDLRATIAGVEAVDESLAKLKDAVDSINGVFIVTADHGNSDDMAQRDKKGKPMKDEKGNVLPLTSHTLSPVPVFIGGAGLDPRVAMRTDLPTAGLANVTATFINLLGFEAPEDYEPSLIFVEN

Test [14] has as its target Ubiquitin carboxyl-terminal hydrolase 1 (Homo sapiens) (UniProt O94782). In words: Inhibitors of USP1/UAF1: Pilot qHTS (AID 504865).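 Note: rhodamine fluorescence freed from ubiquitin-rhodamine substrate followed over time; top concentration of the series differs between compounds; % is set by controls: 0 for no effect and ±100 for the full control effect; nearly all actives have a fitted effect of over 35% in size.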 Put shortly:
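In 50mM HEPES pH 7.8 containing 0.5mM EDTA, 1mM TCEP, 0.1 mg/ml BSA and 0.01% Tween-20, 1nM USP1/UAF1 is exposed to compound for 15 min, then Ub-Rho (150nM final) is added and fluorescence is read over time.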

The nature of test [15]: qHTS for Inhibitors of ATXN expression: Validation of Cytotoxic Assay (AID 588349).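 Note: cells exposed to compound for 72 hr; % is set by controls: 0 for no effect and ±100 for the full control effect.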 In short, it runs like this:
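HEK293, compound dose series, 72 hr / 37 degrees C; viability via CellTiter Glo (intracellular ATP).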

Test [16] is described as follows: qHTS for Inhibitors of ATXN expression: Validation (AID 588378). Note: series mostly up to about 57 µM; % is set by controls: 0 for no effect and ±100 for the full control effect; nearly all actives have a fitted effect of over 75% in size. In short, it runs like this: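 Compounds were pinned onto attached HEK293 cells carrying an ATXN2-firefly luciferase construct and incubated 24 hrs at 37 degrees C. Each well then received a fluorescent viability reagent followed by luciferase substrate for end-point luminescence.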
Test [17] addresses DNA dC->dU-editing enzyme APOBEC-3G (Homo sapiens) (UniProt Q9HC16). The experiment in a line: qHTS for inhibitors of Vif-A3G interactions: Validation (AID 588379). Note: 0% is about no effect. Put shortly:
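HeLa cells stably expressing Vif and A3G-eYFP, 700 cells/well, incubated overnight at 37 deg C, then exposed to compound overnight at 37 deg C. Inhibition of Vif-mediated degradation read as increased yellow fluorescence (Ex 488/Em 500-530) by laser-scanning cytometry.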

The target of test [18] is ATPase family AAA domain-containing protein 5 (Homo sapiens) (UniProt Q96QE3). In words: Validation screen for small molecules that inhibit ELG1-dependent DNA repair in human embryonic kidney (HEK293T) cells expressing luciferase-tagged ELG1 (AID 493107).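 Note: cells co-treated with the DNA-damaging agent 5-fluorouridine alongside compound; series mostly up to about 46 µM; % is set by controls: 0 for no effect and ±100 for the full control effect; inhibitors lower the ELG1-luciferase luminescence signal; nearly all actives have a fitted effect of over 70% in size.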 Put shortly: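 Quantitative HTS in HEK293T cells carrying luciferase-tagged ELG1, stimulated with 5-fluorouridine alongside compound for 16 hr. Loss of luciferase signal marks inhibition of ELG1 response.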

For test [19], the target named is ATP-dependent 6-phosphofructokinase (Trypanosoma brucei brucei) (UniProt O15648). The experiment in a line: qHTS Assay to Find Inhibitors of T. brucei phosphofructokinase: hit validation (AID 492961).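 Note: luminescence reports ADP formed as PFK phosphorylates fructose-6-phosphate with ATP; series mostly up to about 51 µM; % is set by controls: 0 for no effect and ±100 for the full control effect.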 In short, it runs like this:
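Reaction: 0.1 M triethanolamine pH 8.0, 5 mM MgCl2, F6P 0.5 mM, ATP 0.1 mM, PFK 1.25 nM, 45 min RT. Read-out: ADP-Glo luminescence. Analysis: concentration-response fits, classed by r2 and efficacy.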

Records with an inconclusive call do not appear. Calls of active or inactive are those of the source. Unless noted, calls come from the whole dose curve; as a rule, active = well fitted curve in the direction sought with a large enough effect; inconclusive = small, poorly fitted or top-dose-only effect, or another doubt; inactive = no such curve, though single readings can be large; an effect the other way counts as inactive or inconclusive.

Peptidyl-prolyl cis-trans isomerase NIMA-interacting 1 (Homo sapiens), sequence (Q13526 whole entry, looked up): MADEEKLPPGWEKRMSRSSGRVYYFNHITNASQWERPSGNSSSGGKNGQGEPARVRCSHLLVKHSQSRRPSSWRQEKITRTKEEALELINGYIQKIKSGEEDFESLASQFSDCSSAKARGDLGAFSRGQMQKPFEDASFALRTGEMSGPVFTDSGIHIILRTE
DNA dC->dU-editing enzyme APOBEC-3G (Homo sapiens), sequence (Q9HC16 whole entry, looked up): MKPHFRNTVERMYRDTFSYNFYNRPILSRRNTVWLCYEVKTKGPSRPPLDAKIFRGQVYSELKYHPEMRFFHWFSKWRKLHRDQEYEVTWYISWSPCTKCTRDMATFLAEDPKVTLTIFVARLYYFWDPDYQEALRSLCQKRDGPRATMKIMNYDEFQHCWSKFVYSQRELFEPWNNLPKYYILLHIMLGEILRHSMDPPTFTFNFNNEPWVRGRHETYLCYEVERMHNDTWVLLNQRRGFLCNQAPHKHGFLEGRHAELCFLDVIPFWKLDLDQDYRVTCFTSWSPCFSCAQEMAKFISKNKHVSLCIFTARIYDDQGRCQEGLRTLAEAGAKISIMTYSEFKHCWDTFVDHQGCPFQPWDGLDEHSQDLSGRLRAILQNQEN
D(1A) dopamine receptor (Homo sapiens), sequence (P21728 whole entry, looked up): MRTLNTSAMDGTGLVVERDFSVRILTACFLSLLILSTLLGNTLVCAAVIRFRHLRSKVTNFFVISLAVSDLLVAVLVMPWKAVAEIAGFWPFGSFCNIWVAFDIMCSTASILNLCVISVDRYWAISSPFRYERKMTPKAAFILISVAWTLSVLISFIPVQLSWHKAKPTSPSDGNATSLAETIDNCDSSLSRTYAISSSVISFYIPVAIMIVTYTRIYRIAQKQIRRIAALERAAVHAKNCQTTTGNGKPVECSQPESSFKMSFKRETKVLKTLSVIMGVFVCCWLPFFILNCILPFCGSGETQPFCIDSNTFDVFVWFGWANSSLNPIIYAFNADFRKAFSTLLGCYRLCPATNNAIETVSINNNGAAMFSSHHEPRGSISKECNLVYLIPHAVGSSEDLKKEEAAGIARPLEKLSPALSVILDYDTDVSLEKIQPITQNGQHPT
Ubiquitin carboxyl-terminal hydrolase 1 (Homo sapiens), sequence (O94782 whole entry, looked up): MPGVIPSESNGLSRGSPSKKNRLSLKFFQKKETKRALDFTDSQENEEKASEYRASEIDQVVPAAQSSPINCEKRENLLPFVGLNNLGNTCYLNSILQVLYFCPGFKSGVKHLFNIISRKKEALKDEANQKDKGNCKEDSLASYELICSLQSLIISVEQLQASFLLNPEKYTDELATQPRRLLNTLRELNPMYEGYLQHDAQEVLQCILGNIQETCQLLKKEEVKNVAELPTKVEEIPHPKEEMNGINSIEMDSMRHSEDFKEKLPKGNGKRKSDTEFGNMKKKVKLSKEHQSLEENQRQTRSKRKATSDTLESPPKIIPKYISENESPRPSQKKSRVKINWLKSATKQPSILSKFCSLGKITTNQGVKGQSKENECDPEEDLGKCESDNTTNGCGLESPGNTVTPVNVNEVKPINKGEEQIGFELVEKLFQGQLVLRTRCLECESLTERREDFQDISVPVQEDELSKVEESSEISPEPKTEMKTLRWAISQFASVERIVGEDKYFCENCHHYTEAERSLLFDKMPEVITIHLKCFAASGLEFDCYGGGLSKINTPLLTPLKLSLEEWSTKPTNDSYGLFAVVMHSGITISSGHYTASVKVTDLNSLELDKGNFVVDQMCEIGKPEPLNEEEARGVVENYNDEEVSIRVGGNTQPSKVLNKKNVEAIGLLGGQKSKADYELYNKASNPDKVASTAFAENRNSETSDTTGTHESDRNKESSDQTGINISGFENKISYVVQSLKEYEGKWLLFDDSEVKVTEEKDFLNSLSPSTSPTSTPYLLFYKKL
Transient receptor potential cation channel subfamily V member 1 (Homo sapiens), sequence (Q8NER1 whole entry, looked up): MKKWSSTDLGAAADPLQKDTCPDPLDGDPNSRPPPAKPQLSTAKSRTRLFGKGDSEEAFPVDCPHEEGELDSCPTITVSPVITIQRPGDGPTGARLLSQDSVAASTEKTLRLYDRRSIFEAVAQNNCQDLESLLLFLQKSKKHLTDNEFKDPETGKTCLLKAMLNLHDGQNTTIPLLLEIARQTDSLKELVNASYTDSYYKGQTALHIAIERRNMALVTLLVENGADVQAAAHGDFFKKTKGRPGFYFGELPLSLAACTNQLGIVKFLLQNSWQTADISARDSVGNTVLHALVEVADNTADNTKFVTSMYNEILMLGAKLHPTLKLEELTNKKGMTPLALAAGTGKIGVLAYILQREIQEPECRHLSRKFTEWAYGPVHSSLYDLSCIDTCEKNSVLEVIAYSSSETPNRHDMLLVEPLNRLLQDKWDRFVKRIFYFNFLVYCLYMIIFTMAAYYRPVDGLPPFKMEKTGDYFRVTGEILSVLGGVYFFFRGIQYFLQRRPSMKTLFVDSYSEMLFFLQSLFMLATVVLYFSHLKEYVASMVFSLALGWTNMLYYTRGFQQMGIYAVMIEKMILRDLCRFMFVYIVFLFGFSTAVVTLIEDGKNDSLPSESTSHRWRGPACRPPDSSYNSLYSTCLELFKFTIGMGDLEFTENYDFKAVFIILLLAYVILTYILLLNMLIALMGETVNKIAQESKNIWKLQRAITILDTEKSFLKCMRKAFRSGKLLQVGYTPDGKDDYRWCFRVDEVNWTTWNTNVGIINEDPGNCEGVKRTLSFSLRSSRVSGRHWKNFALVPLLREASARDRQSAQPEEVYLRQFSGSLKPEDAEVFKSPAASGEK
Phosphoglycerate kinase, glycosomal (Trypanosoma brucei brucei), sequence (P07378 whole entry, looked up): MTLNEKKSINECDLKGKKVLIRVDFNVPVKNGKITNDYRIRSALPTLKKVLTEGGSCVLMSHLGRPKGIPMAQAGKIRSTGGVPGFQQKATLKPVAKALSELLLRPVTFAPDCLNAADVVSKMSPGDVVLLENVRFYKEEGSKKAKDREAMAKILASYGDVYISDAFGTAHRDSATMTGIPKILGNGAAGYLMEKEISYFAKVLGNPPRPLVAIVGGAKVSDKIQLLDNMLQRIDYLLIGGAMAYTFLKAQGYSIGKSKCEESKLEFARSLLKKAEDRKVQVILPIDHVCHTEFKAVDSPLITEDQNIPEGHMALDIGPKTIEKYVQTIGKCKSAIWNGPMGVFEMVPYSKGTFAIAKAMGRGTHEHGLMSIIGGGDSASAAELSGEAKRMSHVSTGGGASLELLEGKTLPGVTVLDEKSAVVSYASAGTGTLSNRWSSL
Galactokinase (Homo sapiens), sequence (P51570 whole entry, looked up): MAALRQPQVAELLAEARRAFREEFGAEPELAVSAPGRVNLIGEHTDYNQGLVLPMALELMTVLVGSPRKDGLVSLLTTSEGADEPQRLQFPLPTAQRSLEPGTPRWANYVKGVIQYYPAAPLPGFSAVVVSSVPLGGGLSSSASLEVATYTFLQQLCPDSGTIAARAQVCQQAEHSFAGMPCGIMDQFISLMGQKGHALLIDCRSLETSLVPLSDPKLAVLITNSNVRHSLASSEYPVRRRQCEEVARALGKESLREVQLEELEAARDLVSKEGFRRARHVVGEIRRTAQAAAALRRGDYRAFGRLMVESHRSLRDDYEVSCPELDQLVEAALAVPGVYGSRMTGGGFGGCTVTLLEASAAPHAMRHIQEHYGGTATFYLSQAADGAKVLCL

Take `O=c1cc(N2CCOCC2)oc2c(-c3ccccc3)cccc12`: the result in test [1], in [2], in test [8], in [9], in test [11] and in [15] was inactive. Further, the result in test [17] was inactive. The Potency entry in test [3], in test [4], in [5], in [10], in test [12] and in [13] was “inactive” throughout. Moreover, the Potency entry in test [14] and in test [16] was “inactive” throughout. Also, in [6], the activation is -3.19% (inactive). In [7], the Potency was 9.2 µM (active). Besides, the viability change in test [7] is -18.1%.
Take `O=C1c2c(O)cc(O)cc2OC(c2ccc(O)c(O)c2)C1O` (stereo not drawn): the outcome in test [1], in test [2], in test [18], in test [8], in test [9] and in test [15] was inactive. For the same compound, in test [17], the result was inactive. The Potency entry in test [4], in test [5], in [7], in test [10], in test [13] and in test [16] was “inactive” throughout. Besides, the activation in test [6] was 0% (inactive). Moreover, the viability change in test [7] was -0.133%.
In the case of `O=C(O)c1cccnc1Nc1cccc(C(F)(F)F)c1`, the result in [1], in test [18], in [8], in test [9], in test [11] and in test [15] was inactive. Also, the Potency result in test [3], in test [4], in [5], in test [10], in test [12] and in test [13] was “inactive” throughout. In addition, the Potency entry in [14] and in test [16] was “inactive” throughout. The activation in test [6] was 1.5% (inactive).
With `NNc1nncc2ccccc12`, the outcome in [1], in test [2], in test [19], in [8], in [9] and in test [11] was inactive. Moreover, the compound was classed as inactive in test [15]. Besides, the Potency entry in test [3], in test [4], in test [7], in test [10], in [12] and in test [13] was “inactive” throughout. Besides, the Potency entry in test [14] and in [16] was “inactive” each time. Also, in [7], the viability change was -2.74%.
`Cc1cc(O)c2c(c1)C(=O)c1cc(O)cc(O)c1C2=O`: the outcome in test [1], in test [2], in [18], in test [8], in test [9] and in test [11] was inactive. In test [15], the outcome was inactive. In addition, the Potency result in test [3], in [4], in [5], in test [7], in test [10] and in test [12] was “inactive” in each case. Moreover, the Potency entry in test [16] is “inactive”. The activation in [6] was 10.2% (inactive). The viability change in test [7] was -15.1%.
For the compound `O=C(c1ccccc1)c1ccc2n1CCC2C(=O)O` (stereo not drawn), the result in test [1], in test [18], in [8], in test [9], in test [11] and in test [15] was inactive. Moreover, the Potency entry in test [3], in test [4], in test [5], in [7], in [10] and in test [12] was “inactive” throughout. For the same compound, the Potency result in test [13], in test [14] and in test [16] was “inactive” throughout. Moreover, the viability change in test [7] came to 0.0927%.
Consider `O=C1NC(=O)C(c2ccccc2[N+](=O)[O-])=C1Nc1ccc(O)c(Cl)c1`, for which the result in test [1], in test [2], in [8], in test [9], in test [11] and in test [15] was inactive. The call in test [17] was inactive. The Potency in test [3] was 5.17 µM (active). Further, the Potency result in test [4], in test [5], in test [7], in test [12], in test [13] and in test [14] was “inactive” each time. Also, the Potency entry in test [16] is “inactive”. Further, the activation in [6] is 1.69% (inactive). Also, the viability change in test [7] is 5.73%.
With `CC1(C)NC(=O)N(c2ccc([N+](=O)[O-])c(C(F)(F)F)c2)C1=O`, the result in test [1], in test [2], in test [18], in test [8], in test [9] and in [11] was inactive. The compound was called inactive in [15] and in [17]. Also, the Potency entry in test [3], in test [4], in test [5], in [10], in test [12] and in test [13] was “inactive” each time. Moreover, the Potency entry in test [16] is “inactive”. For the same compound, the activation in test [6] is -3.25% (inactive).
`Oc1ccc(-c2nc(-c3ccc(F)cc3)c(-c3ccncc3)[nH]2)cc1`: the outcome in test [1], in test [2], in [8], in [9], in test [11] and in test [15] was inactive. Further, the Potency result in test [3], in test [4], in test [5], in [10], in [12] and in test [13] was “inactive” throughout. Besides, in test [16], the Potency result is “inactive”. For the same compound, the activation in test [6] was -3.81% (inactive).
